# Results published in the supplement of paper PMC6411743.
# ± gives the standard deviation of the averaged measurements. The full data set covers some 6,500 targets. This sample favours those with the largest changes.
# Compound: Nc1ncnc2c1ncn2[C@@H]1O[C@H](COP(=O)(O)OP(=O)(O)OP(=O)(O)O)[C@@H](O)[C@H]1O [adenosine triphosphate]
# Assay: NP40-soluble protein abundance relative to vehicle (solubility fold change) (ratio); higher = more soluble protein in presence of ATP
# Outline: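 Jurkat crude lysate (Dounce-homogenised) was treated with eight concentrations from 0.1 to 10 mM for 10 min at room temperature, then 3 min at 37 °C. It was solubilised with 0.8% NP40 and benzonase (60 min, 4 °C) and ultracentrifuged, and the supernatant was TMT-labelled for LC-MS/MS. Intensities were vsn-normalised, and the value is the fold change against the NP40-processed vehicle per replicate, from three independent experiments.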
# Sequence of UniProt Q86X95 (Q86X95 whole entry): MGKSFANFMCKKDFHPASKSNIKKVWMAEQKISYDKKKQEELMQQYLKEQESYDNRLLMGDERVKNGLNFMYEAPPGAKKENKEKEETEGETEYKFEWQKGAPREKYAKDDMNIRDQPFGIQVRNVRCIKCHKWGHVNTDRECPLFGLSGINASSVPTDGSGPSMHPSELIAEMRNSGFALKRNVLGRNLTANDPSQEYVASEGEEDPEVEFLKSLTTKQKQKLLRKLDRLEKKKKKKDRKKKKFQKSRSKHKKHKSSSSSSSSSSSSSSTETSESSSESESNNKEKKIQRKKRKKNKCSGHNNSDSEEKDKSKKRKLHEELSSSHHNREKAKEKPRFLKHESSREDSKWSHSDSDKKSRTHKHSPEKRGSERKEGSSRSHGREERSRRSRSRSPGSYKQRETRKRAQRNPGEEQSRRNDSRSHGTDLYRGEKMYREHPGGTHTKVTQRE
# Sequence of UniProt Q2NKX8 (Q2NKX8 whole entry): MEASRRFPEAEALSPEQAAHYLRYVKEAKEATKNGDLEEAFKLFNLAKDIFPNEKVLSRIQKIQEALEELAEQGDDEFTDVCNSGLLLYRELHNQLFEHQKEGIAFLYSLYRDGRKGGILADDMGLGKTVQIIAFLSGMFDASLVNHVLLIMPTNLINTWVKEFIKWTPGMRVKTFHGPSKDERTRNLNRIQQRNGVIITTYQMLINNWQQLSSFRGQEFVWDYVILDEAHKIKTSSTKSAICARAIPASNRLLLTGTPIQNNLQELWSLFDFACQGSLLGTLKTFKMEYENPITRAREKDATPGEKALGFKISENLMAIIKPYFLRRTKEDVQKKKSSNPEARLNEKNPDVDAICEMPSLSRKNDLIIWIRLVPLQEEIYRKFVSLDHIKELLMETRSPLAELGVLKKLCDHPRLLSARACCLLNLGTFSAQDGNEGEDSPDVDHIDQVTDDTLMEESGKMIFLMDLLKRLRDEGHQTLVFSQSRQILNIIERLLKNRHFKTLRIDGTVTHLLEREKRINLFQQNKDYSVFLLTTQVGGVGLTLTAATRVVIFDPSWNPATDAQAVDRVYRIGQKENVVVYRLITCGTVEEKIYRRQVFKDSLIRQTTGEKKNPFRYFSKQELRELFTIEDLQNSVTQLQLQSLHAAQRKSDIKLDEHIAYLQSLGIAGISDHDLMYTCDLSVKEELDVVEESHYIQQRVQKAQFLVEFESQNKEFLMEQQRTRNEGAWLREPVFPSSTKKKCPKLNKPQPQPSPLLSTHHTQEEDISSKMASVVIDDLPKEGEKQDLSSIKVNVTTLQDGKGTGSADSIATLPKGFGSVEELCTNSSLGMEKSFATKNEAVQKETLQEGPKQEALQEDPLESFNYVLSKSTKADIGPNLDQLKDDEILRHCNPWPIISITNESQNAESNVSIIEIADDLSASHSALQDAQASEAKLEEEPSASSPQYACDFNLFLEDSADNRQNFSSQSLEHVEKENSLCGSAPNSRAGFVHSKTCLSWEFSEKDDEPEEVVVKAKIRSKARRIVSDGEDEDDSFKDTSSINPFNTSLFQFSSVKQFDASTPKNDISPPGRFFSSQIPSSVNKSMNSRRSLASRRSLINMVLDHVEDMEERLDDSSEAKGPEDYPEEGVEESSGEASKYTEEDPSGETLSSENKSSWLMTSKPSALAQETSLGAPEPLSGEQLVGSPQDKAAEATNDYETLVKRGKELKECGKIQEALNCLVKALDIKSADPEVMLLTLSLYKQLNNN
# Sequence of UniProt Q7L4P6 (Q7L4P6 whole entry): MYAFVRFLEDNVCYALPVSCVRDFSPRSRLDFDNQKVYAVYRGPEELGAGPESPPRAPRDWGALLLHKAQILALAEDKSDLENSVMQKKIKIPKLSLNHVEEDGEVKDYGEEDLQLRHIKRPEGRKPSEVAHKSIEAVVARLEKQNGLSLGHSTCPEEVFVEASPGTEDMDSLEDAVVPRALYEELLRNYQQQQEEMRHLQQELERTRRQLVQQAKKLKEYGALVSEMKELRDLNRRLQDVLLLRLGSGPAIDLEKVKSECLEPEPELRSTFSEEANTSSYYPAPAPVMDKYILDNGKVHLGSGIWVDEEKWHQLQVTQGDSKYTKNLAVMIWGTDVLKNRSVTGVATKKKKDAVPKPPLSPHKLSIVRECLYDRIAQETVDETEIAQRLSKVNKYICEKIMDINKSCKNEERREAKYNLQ
# Sequence of UniProt Q8IWE5 (Q8IWE5 whole entry, one chain of several): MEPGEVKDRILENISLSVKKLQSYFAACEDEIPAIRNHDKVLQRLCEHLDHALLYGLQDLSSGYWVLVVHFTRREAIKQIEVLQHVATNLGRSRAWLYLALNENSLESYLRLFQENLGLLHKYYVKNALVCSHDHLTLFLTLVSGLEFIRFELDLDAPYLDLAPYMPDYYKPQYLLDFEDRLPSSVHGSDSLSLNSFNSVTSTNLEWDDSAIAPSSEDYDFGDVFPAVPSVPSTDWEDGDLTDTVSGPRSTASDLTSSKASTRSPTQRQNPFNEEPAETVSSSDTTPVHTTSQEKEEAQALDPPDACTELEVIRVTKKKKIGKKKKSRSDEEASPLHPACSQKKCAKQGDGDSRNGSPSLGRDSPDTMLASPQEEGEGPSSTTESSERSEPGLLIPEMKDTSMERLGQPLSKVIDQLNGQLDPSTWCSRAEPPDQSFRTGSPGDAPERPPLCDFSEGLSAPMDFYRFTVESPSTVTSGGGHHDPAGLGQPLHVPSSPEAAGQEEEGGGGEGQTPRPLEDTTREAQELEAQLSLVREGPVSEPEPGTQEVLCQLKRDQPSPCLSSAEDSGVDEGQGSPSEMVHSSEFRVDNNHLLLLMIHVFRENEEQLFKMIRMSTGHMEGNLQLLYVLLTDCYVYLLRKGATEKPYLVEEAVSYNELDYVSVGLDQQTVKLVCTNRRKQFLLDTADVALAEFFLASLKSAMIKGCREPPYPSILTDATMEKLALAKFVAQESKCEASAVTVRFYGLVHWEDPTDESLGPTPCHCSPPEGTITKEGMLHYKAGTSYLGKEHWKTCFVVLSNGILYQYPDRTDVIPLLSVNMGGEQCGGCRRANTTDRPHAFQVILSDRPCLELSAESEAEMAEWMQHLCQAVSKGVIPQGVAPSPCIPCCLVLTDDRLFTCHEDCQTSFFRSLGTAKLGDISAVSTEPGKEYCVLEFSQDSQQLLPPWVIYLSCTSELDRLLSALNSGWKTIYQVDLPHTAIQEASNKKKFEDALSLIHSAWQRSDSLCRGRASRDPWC
# Sequence of UniProt Q8NFG4 (Q8NFG4 whole entry): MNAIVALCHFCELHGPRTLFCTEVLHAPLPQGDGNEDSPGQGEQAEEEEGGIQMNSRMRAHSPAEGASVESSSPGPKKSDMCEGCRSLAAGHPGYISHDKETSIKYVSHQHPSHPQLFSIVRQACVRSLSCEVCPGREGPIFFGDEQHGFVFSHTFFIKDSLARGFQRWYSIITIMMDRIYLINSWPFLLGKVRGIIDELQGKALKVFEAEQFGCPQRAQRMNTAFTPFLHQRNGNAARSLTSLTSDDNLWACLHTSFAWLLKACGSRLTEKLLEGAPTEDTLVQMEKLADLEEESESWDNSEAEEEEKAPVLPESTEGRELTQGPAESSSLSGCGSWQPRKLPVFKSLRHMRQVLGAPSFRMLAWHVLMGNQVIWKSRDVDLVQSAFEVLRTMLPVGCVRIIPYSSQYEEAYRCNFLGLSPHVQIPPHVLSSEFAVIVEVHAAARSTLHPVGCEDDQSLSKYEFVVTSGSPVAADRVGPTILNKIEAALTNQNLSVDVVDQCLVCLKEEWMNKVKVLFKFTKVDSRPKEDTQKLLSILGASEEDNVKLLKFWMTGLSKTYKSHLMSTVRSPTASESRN
# Sequence of UniProt Q12788 (Q12788 whole entry): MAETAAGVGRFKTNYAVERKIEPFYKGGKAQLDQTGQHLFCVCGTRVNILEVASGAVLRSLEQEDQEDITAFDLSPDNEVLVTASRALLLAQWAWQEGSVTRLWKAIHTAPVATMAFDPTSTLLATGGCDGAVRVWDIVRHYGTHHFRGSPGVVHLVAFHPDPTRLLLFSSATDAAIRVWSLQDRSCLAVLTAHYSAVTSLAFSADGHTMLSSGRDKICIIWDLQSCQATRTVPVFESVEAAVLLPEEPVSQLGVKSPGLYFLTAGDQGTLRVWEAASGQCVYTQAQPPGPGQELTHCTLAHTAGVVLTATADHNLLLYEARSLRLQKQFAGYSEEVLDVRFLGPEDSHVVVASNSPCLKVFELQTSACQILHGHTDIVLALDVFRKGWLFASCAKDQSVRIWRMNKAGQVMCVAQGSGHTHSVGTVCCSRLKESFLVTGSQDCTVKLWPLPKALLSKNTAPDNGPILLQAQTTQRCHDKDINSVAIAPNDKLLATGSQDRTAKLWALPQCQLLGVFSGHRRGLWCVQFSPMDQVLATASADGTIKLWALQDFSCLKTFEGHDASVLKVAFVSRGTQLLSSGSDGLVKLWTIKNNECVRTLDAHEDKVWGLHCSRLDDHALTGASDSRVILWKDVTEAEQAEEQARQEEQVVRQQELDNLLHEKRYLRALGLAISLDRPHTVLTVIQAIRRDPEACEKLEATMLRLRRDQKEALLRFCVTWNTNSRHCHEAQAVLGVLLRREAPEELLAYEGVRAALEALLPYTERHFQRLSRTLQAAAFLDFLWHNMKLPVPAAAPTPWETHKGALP
# Sequence of UniProt Q86X83 (Q86X83 whole entry): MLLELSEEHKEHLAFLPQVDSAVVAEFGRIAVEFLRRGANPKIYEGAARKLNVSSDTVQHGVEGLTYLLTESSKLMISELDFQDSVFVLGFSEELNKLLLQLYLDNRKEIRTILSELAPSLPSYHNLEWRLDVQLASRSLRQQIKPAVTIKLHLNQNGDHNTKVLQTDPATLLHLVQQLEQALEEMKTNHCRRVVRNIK
# Sequence of UniProt Q8TCD5 (Q8TCD5 whole entry, one chain of several): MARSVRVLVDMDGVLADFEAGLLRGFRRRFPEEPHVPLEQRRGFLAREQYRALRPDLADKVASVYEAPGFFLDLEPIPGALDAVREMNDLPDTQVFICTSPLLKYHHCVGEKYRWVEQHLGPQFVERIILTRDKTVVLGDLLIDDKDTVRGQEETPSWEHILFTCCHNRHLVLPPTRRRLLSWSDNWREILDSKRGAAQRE
Target,NP40-soluble protein abundance (concentration: 1mM),NP40-soluble protein abundance (concentration: 2mM),NP40-soluble protein abundance (concentration: 4mM),NP40-soluble protein abundance (concentration: 6mM),NP40-soluble protein abundance (concentration: 8mM),NP40-soluble protein abundance (concentration: 10mM)
UniProt Q86VR2,0.91 ± 0.084,0.941 ± 0.088,0.925 ± 0.11,0.869 ± 0.037,0.906 ± 0.064,0.943 ± 0.052
FLCN (UniProt Q8NFG4),1.02 ± 0.056,1 ± 0.037,1.05 ± 0.066,0.988 ± 0.058,0.977 ± 0.07,0.974 ± 0.033
UniProt Q8N766|Q8N766-3,0.974 ± 0.082,0.977 ± 0.065,0.982 ± 0.056,0.878 ± 0.1,0.934 ± 0.013,0.977 ± 0.052
UniProt Q6IN85,1.03 ± 0.066,0.979 ± 0.042,0.946 ± 0.041,0.991 ± 0.048,0.956 ± 0.047,0.935 ± 0.08
FAM117B (UniProt Q6P1L5),0.945 ± 0.048,0.984 ± 0.061,0.97 ± 0.039,0.978 ± 0.042,0.952 ± 0.069,0.946 ± 0.032
UniProt Q6NW34|Q6NW34-2,0.863 ± 0.078,0.831 ± 0.11,0.792 ± 0.15,0.892 ± 0.11,0.84 ± 0.14,0.785 ± 0.21
THOC7 (UniProt Q6I9Y2),1.4 ± 0.11,1.5 ± 0.15,1.73 ± 0.19,1.95 ± 0.38,2.12 ± 0.2,2.03 ± 0.26
UniProt Q7L590|Q7L590-2|Q5T670,1.01 ± 0.11,1.07 ± 0.059,1.13 ± 0.044,1.01 ± 0.057,1.11 ± 0.12,1.14 ± 0.12
DDX51 (UniProt Q8N8A6),1.25 ± 0.021,1.38 ± 0.085,1.65 ± 0.15,1.9 ± 0.22,2.05 ± 0.18,2.29 ± 0.27
UniProt Q86X83|Q86X83-2,1.01 ± 0.038,0.975 ± 0.011,0.963 ± 0.024,0.927 ± 0.022,0.956 ± 0.048,0.971 ± 0.021
DHX9 (UniProt Q08211),1.24 ± 0.071,1.29 ± 0.043,1.49 ± 0.03,1.55 ± 0.024,1.88 ± 0.091,1.95 ± 0.15
UniProt Q8TCD5|J3KRC4,1 ± 0.021,1.02 ± 0.04,1.01 ± 0.057,0.942 ± 0.15,1.01 ± 0.11,0.954 ± 0.091
UniProt Q3KQU3|Q3KQU3-4,1.08 ± 0.1,1.03 ± 0.11,1.09 ± 0.13,1.13 ± 0.26,1.1 ± 0.16,1.14 ± 0.13
UniProt Q53HC0|Q53HC0-2,0.993 ± 0.083,0.918 ± 0.031,0.939 ± 0.082,0.993 ± 0.21,0.966 ± 0.092,0.922 ± 0.084
TTC19 (UniProt Q6DKK2),0.971 ± 0.078,0.922 ± 0.037,0.973 ± 0.043,0.923 ± 0.04,0.985 ± 0.038,0.865 ± 0.094
PRPF4B (UniProt Q13523),1.29 ± 0.015,1.329 ± 0.011,1.46 ± 0.018,1.6 ± 0.061,1.68 ± 0.041,1.8 ± 0.022
TBC1D25 (UniProt Q3MII6),0.982 ± 0.059,1.04 ± 0.11,1.05 ± 0.16,0.962 ± 0.095,1.01 ± 0.14,1 ± 0.15
UniProt Q13111|K7EPA1,0.987 ± 0.059,0.988 ± 0.028,0.97 ± 0.035,1.03 ± 0.031,0.977 ± 0.036,1.01 ± 0.036

Target,NP40-soluble protein abundance (concentration: 1mM),NP40-soluble protein abundance (concentration: 2mM),NP40-soluble protein abundance (concentration: 4mM),NP40-soluble protein abundance (concentration: 6mM),NP40-soluble protein abundance (concentration: 8mM),NP40-soluble protein abundance (concentration: 10mM)
PDCD7 (UniProt Q8N8D1),1.22 ± 0.14,1.24 ± 0.058,1.48 ± 0.099,1.48 ± 0.024,1.49 ± 0.13,1.76 ± 0.16
UniProt Q7L4P6|Q7L4P6-2,0.995 ± 0.085,1.12 ± 0.2,1.23 ± 0.3,1.2 ± 0.21,1.02 ± 0.096,1.12 ± 0.14
UniProt Q8IY17|Q8IY17-3|Q8IY17-4|Q8IY17-2,1.05 ± 0.056,1.05 ± 0.033,1.028 ± 0.0096,1.01 ± 0.051,1.04 ± 0.04,1.06 ± 0.036
TBL3 (UniProt Q12788),1.15 ± 0.06,1.3 ± 0.04,1.58 ± 0.036,1.59 ± 0.11,1.89 ± 0.1,2.01 ± 0.089
THOC5 (UniProt Q13769),1.53 ± 0.054,1.68 ± 0.11,2.01 ± 0.17,2.23 ± 0.28,2.52 ± 0.27,2.52 ± 0.29
SMC5 (UniProt Q8IY18),1.02 ± 0.026,1.02 ± 0.013,1.02 ± 0.02,1.04 ± 0.02,1.04 ± 0.016,1.04 ± 0.017
KBTBD2 (UniProt Q8IY47),1.14 ± 0.13,1.11 ± 0.027,1.15 ± 0.07,1.05 ± 0.044,1.16 ± 0.13,1.08 ± 0.026
C6ORF134 (UniProt Q5SQI0),0.975 ± 0.073,0.98 ± 0.089,0.981 ± 0.064,0.999 ± 0.09,0.983 ± 0.029,0.998 ± 0.04
ERCC6L (UniProt Q2NKX8),0.999 ± 0.024,0.986 ± 0.026,0.971 ± 0.024,0.999 ± 0.033,0.966 ± 0.0079,0.978 ± 0.017
UniProt Q8NI08-2,0.989 ± 0.064,1.03 ± 0.032,1.01 ± 0.016,1.02 ± 0.022,0.989 ± 0.039,0.993 ± 0.024
UniProt Q6PK18|Q6PK18-2,1.06 ± 0.02,1.06 ± 0.061,0.955 ± 0.045,1.03 ± 0.074,1.09 ± 0.15,1.04 ± 0.024
Q5VVD7|Q8IWE5 (UniProt Q8IWE5),0.929 ± 0.047,0.998 ± 0.048,0.932 ± 0.04,0.953 ± 0.036,0.95 ± 0.04,0.955 ± 0.03
GRAMD4 (UniProt Q6IC98),1.01 ± 0.02,0.998 ± 0.02,0.994 ± 0.035,1.02 ± 0.031,1.02 ± 0.025,1.01 ± 0.02
KIF18A (UniProt Q8NI77),1.09 ± 0.11,0.996 ± 0.2,1.09 ± 0.035,1.06 ± 0.013,1.09 ± 0.18,1.18 ± 0.16
UniProt Q16630|Q16630-2,2.36 ± 0.24,2.68 ± 0.27,2.89 ± 0.3,3.09 ± 0.32,3.03 ± 0.2,3.05 ± 0.28
KRR1 (UniProt Q13601),1.12 ± 0.012,1.16 ± 0.043,1.23 ± 0.066,1.27 ± 0.047,1.29 ± 0.026,1.42 ± 0.033
UniProt Q86X95,0.964 ± 0.013,0.935 ± 0.061,0.9643 ± 0.008,0.949 ± 0.026,0.935 ± 0.0096,0.913 ± 0.02
PCGF5 (UniProt Q86SE9),0.922 ± 0.16,1.01 ± 0.056,0.981 ± 0.15,0.987 ± 0.087,0.954 ± 0.11,1.07 ± 0.037
